The source of these data is ChEMBL document CHEMBL2218924, “A broad activity screen in support of a chemogenomic map for kinase signalling research and drug discovery” (Biochem J, 2013).

Assay [1] addresses T1, Tyrosine-protein kinase receptor TYRO3 (Homo sapiens) (UniProt Q06418).
T1 sequence (whole entry): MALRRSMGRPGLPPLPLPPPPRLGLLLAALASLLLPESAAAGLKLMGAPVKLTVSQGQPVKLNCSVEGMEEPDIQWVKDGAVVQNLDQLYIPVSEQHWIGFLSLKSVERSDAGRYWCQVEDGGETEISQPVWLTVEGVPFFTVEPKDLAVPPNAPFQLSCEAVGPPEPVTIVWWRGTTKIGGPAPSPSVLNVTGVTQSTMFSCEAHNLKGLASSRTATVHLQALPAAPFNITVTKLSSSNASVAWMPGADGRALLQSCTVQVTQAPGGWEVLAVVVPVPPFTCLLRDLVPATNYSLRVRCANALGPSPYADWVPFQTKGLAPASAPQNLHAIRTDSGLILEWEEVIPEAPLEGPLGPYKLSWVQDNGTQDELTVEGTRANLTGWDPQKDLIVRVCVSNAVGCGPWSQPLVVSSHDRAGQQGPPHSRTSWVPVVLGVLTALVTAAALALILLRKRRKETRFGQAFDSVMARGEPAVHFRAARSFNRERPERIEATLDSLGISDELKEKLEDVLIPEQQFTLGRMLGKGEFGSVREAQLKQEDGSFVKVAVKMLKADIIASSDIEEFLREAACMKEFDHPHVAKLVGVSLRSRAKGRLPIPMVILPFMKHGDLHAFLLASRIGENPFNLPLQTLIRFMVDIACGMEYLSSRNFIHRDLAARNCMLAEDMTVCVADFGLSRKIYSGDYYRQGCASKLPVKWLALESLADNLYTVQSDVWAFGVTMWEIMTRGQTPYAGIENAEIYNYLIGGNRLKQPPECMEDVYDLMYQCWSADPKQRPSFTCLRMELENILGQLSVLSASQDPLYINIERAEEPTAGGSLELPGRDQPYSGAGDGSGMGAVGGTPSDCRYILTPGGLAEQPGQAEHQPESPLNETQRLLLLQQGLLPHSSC
The settings on record: at 1 µM.

The target in assay [2] is T1, Tyrosine-protein kinase receptor TYRO3 (Homo sapiens). Particulars: at 10 µM.
Assay [3] addresses Ribosomal protein S6 kinase alpha-1 (Homo sapiens) (UniProt Q15418). The settings on record: at 1 µM.
Assay [4] shares this target. Particulars: at 10 µM.
Assay [5] deals with Ribosomal protein S6 kinase alpha-3 (Homo sapiens) (UniProt P51812). Particulars: at 1 µM.
Assay [6] has the same target. Particulars: at 10 µM.
Assay [7] concerns the target Ribosomal protein S6 kinase alpha-2 (Homo sapiens) (UniProt Q15349). The settings on record: at 1 µM.
Assay [8] has the same target. The settings on record: at 10 µM.
Assay [9] addresses Ribosomal protein S6 kinase alpha-6 (Homo sapiens) (UniProt Q9UK32). The settings on record: at 1 µM.
Assay [10] shares this target. The settings on record: at 10 µM.
Assay [11] has as its target Mitogen-activated protein kinase 14 (Homo sapiens) (UniProt Q16539). The settings on record: at 1 µM.
Assay [12] shares this target. The settings on record: at 10 µM.
Assay [13] concerns the target Mitogen-activated protein kinase 11 (Homo sapiens) (UniProt Q15759). The settings on record: at 1 µM.
Assay [14] has the same target. Particulars: at 10 µM.
Assay [15] has as its target T2, Mitogen-activated protein kinase 12 (Homo sapiens) (UniProt P53778).
T2 sequence (whole entry): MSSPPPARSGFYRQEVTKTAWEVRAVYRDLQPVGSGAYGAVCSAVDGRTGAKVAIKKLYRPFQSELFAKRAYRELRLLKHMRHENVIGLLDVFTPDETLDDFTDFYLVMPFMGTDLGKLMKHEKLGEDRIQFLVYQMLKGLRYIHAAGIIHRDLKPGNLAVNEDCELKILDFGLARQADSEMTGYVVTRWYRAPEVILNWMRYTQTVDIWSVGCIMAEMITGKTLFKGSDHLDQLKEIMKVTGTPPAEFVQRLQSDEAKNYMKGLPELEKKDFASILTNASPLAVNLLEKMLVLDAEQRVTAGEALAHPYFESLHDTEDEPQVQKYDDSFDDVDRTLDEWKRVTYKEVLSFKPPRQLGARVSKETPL
The settings on record: at 1 µM.

The target of assay [16] is T2, Mitogen-activated protein kinase 12 (Homo sapiens). The settings on record: at 10 µM.
The target of assay [17] is T3, Mitogen-activated protein kinase 13 (Homo sapiens) (UniProt O15264).
T3 sequence (whole entry): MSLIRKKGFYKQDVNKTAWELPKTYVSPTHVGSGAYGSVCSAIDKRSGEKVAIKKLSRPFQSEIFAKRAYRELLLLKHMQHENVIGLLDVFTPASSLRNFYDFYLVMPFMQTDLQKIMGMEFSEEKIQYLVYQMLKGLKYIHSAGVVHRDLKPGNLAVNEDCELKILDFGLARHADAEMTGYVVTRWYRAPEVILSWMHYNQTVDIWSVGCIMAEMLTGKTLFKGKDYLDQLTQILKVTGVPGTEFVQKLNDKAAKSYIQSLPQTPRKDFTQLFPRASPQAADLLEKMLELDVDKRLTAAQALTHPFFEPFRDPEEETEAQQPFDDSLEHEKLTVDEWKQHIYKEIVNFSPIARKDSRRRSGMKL
The settings on record: at 1 µM.

For assay [18], the target named is T3, Mitogen-activated protein kinase 13 (Homo sapiens). Particulars: at 10 µM.
The target in assay [19] is T4, Serine/threonine-protein kinase Sgk1 (Homo sapiens) (UniProt O00141).
T4 sequence (whole entry): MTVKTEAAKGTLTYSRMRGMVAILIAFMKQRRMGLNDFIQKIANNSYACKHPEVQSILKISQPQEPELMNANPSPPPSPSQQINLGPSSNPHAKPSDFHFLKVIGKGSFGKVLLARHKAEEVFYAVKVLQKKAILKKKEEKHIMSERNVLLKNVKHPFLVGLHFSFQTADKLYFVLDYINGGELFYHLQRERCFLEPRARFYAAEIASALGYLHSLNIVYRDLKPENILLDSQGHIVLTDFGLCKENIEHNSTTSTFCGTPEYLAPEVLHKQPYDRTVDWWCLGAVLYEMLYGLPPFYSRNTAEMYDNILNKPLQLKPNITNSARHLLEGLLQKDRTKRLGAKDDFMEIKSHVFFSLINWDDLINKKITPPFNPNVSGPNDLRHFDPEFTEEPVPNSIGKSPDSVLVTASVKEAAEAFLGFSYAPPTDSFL
Particulars: at 1 µM.

In assay [20] the target is T4, Serine/threonine-protein kinase Sgk1 (Homo sapiens). The settings on record: at 10 µM.

Molecules are shown by their SMILES.

Sequence of Ribosomal protein S6 kinase alpha-1 (Homo sapiens) (Q15418 whole entry): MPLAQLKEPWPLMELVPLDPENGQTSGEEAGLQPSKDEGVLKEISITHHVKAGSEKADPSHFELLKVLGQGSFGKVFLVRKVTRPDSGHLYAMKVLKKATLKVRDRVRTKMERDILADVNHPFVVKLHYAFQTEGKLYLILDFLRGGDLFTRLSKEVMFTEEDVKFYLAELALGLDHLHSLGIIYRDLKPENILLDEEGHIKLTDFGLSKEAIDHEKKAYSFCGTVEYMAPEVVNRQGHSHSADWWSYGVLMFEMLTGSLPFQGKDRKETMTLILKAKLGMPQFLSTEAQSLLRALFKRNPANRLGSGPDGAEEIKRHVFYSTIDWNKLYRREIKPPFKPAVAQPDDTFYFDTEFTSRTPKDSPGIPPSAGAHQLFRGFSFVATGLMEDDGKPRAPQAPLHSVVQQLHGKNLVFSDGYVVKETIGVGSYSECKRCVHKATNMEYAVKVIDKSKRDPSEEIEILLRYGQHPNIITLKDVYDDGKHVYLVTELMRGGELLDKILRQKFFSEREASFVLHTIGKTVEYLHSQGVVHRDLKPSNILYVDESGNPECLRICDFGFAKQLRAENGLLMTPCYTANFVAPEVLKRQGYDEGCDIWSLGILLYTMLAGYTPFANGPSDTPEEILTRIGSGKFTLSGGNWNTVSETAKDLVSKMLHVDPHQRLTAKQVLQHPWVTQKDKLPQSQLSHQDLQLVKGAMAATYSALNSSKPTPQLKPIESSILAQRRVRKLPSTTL
Sequence of Ribosomal protein S6 kinase alpha-6 (Homo sapiens) (Q9UK32 whole entry): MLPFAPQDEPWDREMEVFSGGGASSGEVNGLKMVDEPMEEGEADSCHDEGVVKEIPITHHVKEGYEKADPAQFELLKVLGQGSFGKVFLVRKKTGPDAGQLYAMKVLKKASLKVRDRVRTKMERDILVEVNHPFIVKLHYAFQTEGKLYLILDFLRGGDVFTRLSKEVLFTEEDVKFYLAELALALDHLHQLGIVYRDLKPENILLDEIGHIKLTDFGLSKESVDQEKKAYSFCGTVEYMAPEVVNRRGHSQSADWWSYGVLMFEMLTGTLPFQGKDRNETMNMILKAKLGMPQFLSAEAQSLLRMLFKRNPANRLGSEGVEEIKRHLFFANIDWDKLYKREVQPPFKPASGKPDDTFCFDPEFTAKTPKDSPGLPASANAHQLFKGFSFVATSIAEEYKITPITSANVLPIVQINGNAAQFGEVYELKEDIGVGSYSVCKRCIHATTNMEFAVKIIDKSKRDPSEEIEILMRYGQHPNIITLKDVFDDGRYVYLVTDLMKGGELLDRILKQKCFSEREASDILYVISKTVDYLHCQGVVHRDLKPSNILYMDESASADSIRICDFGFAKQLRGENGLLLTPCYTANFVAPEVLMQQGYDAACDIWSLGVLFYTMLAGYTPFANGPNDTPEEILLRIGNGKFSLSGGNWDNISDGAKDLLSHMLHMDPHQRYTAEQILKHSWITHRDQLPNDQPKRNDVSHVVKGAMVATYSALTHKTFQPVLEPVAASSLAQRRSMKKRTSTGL
Sequence of Mitogen-activated protein kinase 11 (Homo sapiens) (Q15759 whole entry): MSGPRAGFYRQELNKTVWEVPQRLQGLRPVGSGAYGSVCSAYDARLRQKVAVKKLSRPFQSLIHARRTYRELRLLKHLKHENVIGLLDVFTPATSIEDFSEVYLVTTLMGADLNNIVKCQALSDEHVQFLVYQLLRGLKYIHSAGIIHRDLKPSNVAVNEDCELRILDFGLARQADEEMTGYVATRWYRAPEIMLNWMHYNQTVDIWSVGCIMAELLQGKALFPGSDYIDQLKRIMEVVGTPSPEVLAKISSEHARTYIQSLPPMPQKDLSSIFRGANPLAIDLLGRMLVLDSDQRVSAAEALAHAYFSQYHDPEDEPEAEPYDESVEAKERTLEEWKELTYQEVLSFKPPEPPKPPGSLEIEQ
Sequence of Mitogen-activated protein kinase 14 (Homo sapiens) (Q16539 whole entry): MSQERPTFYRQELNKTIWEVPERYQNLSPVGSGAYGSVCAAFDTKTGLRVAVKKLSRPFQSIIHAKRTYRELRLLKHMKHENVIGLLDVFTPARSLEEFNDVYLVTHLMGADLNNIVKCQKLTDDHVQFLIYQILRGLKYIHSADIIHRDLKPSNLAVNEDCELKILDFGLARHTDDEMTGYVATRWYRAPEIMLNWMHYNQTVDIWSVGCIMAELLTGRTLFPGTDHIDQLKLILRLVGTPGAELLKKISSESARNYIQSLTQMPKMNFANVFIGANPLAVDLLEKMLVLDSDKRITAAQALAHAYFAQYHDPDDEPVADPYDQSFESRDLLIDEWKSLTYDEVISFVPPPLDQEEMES
Sequence of Ribosomal protein S6 kinase alpha-2 (Homo sapiens) (Q15349 whole entry): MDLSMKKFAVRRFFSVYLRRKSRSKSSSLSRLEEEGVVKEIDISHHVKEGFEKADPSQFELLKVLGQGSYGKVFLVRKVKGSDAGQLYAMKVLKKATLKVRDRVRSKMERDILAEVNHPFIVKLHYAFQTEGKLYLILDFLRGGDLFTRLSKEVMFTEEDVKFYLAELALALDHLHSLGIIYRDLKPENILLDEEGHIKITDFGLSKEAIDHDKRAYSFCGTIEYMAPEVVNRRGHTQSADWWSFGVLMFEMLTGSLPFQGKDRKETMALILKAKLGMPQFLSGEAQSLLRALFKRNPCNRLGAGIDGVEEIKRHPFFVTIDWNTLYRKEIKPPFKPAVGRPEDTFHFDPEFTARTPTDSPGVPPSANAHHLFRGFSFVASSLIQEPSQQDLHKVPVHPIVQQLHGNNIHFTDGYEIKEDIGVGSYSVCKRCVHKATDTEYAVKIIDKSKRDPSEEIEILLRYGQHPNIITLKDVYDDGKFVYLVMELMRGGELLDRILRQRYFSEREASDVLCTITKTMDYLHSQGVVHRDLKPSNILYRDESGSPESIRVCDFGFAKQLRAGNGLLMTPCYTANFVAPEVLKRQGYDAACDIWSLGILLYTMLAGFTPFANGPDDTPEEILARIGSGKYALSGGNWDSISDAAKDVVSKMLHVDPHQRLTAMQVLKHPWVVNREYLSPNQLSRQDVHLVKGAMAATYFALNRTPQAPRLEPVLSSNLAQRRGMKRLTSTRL
Sequence of Ribosomal protein S6 kinase alpha-3 (Homo sapiens) (P51812 whole entry): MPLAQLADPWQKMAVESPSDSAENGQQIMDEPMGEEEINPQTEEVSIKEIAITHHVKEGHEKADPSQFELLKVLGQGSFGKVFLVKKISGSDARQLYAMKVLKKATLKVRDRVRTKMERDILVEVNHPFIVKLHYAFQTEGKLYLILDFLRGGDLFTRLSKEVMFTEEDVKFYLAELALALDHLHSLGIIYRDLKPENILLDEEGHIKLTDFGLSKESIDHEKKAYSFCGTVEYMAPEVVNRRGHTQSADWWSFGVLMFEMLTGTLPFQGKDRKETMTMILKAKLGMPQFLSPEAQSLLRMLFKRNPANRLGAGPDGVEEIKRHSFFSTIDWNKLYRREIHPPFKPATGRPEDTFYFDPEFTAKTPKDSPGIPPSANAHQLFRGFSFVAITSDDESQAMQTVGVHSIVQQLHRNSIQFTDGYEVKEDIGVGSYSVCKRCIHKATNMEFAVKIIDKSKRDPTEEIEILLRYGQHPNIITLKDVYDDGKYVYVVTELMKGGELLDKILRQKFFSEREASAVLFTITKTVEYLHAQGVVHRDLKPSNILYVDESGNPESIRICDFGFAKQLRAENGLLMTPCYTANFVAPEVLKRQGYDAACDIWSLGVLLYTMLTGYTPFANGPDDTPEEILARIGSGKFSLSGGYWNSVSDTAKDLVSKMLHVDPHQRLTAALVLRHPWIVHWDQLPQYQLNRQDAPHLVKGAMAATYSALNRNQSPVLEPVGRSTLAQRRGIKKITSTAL

Regarding `O=[N+]([O-])/C=C/c1ccc2c(c1)OCO2`, the residual activity in [1] was found to be 100%; in assay [2] it was 111%; in assay [3] it was 137%; in [4], 106%; in assay [5], 118%; in assay [6] it was 100%. In addition, the residual activity came to 105% in [7]; 94% in assay [8]; 128% in assay [9]; 94% in [10]; 93% in [11]; 105% in assay [12]. For the same compound, the residual activity in assay [13] amounted to 102%; in assay [14], 110%; in assay [15], 107%; in assay [16] it was 99%; in assay [17], 103%; in assay [18], 98%. In addition, the values for the residual activity in assay [19] and in assay [20] were 76% and 105%, respectively.
Turning to `C[S+]([O-])c1ccc(-c2nc(-c3ccc(F)cc3)c(-c3ccncc3)[nH]2)cc1` (stereo not drawn), the residual activity is 107% in assay [1]; 80% in [4]; 108% in [5]; 97% in assay [6]; 107% in assay [7]; 96% in assay [8]. Besides, the residual activity in assay [9] was determined as 114%; in assay [10] it was 113%; in assay [15] it was 114%; in assay [16] it was 86%; in assay [17] it was 111%; in [19], 96%. In addition, the residual activity in assay [20] was 124%.
In the case of `CCc1nc(-c2ccc(OC)cc2)[nH]c1-c1ccncc1`, the residual activity in assay [1] is 107%; in assay [2] it was 108%; in assay [3] it was 105%; in assay [4], 104%; in assay [5], 52%; in [6] it was 55%. In addition, the residual activity stood at 56% in assay [13], 72% in assay [14], 108% in assay [15] and 104% in assay [16].
Regarding `COc1ccc2c(c1)c(C1=C(c3c[nH]c4ccccc34)C(=O)NC1=O)cn2CCCN(C)C`, the residual activity in assay [15] and in assay [16] was 100% each time.
As to `CCn1cnc2c(Nc3cccc(Cl)c3)nc(N[C@@H]3CCCC[C@@H]3N)nc21`, the residual activity in [1] stood at 93%; in assay [2], 50%; in assay [3] it was 67%; in assay [4], 16%; in assay [5], 28%; in assay [6] it was 4%. The residual activity stood at 30% in assay [7]; 5% in assay [8]; 24% in [9]; 7% in assay [10]; 90% in assay [11]; 61% in assay [12]. Further, the residual activity worked out at 94% in [13]; 76% in [14]; 94% in assay [16]; 81% in assay [18]; 91% in assay [19]; 90% in assay [20].
Regarding `N/C(=N\[N+](=O)[O-])N/N=C\c1ccc(-c2cccc([N+](=O)[O-])c2)o1`, the residual activity in assay [5] stood at 43%; in assay [6], 52%; in [9], 93%; in [10] it was 96%; in [11] it was 81%; in [12], 91%.
Take `N#Cc1c(NC(=O)c2cccc3ccccc23)sc2c1CCCC2`: in assay [15], the residual activity amounted to 96%.
For the compound `N#C/C(=C(\N)Sc1ccc(N)cc1)c1ccccc1C(F)(F)F`, the residual activity is 104% in assay [15] and 105% in [16].
With `COc1ccc(OC)c2c(=S)c3ccccc3[nH]c12`, the values for the residual activity in assay [15] and in assay [16] were 95% and 91%, respectively.
In the case of `Cc1cc(Nc2nc(-c3ccccc3)nc3ccccc23)n[nH]1`, the residual activity in assay [15] amounted to 103%.
As for `O=C1c2ccccc2-c2nc3nnnn3nc21`, the residual activity is 106% in assay [1]; 114% in assay [2]; 109% in [3]; 103% in [4]; 67% in [5]; 53% in assay [6]. Further, the residual activity in [7] came out at 120%; in assay [8] it was 106%; in assay [11], 111%; in assay [12], 112%; in assay [13], 102%; in [14] it was 104%. The residual activity amounted to 130% in assay [15]; 117% in assay [16]; 119% in assay [17]; 101% in assay [18]; 146% in assay [19]; 71% in assay [20].
